Bioassay records from PubChem BioAssay.
In the library only some 7.8% were active in any assay of this set; here they are far more common.
HCV inh: inhibitors of hepatitis C virus infection. Huh7.5.1 HCVcc-Cre infection, luciferase reporter, 44 h. Potency, µM (series often up to 41.8 µM), without a hit: top-dose activity change, negative = inhibition, most hits filed as inhibitors. actives 3.4% (n = 340,000). AID 651820; active = well fitted inhibition curve with a large enough effect; inconclusive = small, poorly fitted or top-dose-only effect, or another doubt; inactive = no such curve, though single readings can be large or run the other way; also: potency is read from the fitted curve at half-maximal effect
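Cells seeded at 1,000/well and cultured 4 h, then compounds added followed by HCVcc-Cre virus (~0.5 moi). After 44 h further culture, luciferase substrate was added, plates held 15 min at room temperature, and luminescence read for 15 sec.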
HCMV inh: inhibitors of human cytomegalovirus; actives 4.5% (n = 410,000); HFF cells, HCMV-luciferase reporter, 72 h; active compounds read low; activity change, negative = inhibition, % at 57.5 µM; in the data active = activity change below about -60%; inconclusive = no clear call, values can overlap the other calls; inactive = above about -39%
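Compounds were evaluated in HFFs infected with an HCMV luciferase reporter virus (MOI 1 PFU/cell). Luciferase in lysates collected 72 h post infection served as the replication measure.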
Lassa entry inh: Lassa virus entry inhibition | Lassa virus pseudotype entry inhibition, cell reporter | Potency, µM (series often up to 37.9 µM), for inactives: top-dose activity change, negative = inhibition, actives largely listed as inhibitors | actives 1.2% (n = 300,000); calls by dose curve; tested in HEK293 cells; also: potency is read from the fitted curve at half-maximal effect; nearly all actives have a fitted effect of over 50% in size
MARV entry inh: inhibitors of Marburg virus binding or cell entry; actives 1.8% (n = 300,000); Potency, µM (top dose mostly 37.8 µM), for the others: at the highest dose activity change, negative = inhibition, hits mostly inhibitors; Marburg virus pseudotyped entry inhibition, cell reporter; AID 540276; calls by dose curve; tested in HEK293 cells; also: potency is read from the fitted curve at half-maximal effect
Vaccinia Venus: vaccinia inhibition (Venus reporter); Vaccinia virus Venus reporter expression, fluorescence; AID 720580; actives 0.46% (n = 330,000); Potency, µM (top dose mostly 36.5 µM), without a hit: at the highest dose activity change, negative = inhibition, hits mostly inhibitors; calls by dose curve; tested in A549 cells; also: potency is read from the fitted curve at half-maximal effect; nearly all actives have a fitted effect of over 30% in size
Vaccinia mCherry: vaccinia inhibition (mCherry reporter); Vaccinia virus mCherry reporter infection, fluorescence; Potency, µM (titrated, usually from 36.5 µM), inactives show at the top dose activity change, negative = inhibition, usual class: inhibitors; actives 0.63% (n = 310,000); AID 720579; calls by dose curve; tested in A549 cells; also: potency is read from the fitted curve at half-maximal effect; nearly all actives have a fitted effect of over 35% in size
Numbers without * were called inactive; i = inactive; ? = inconclusive; nt = no result shown; [ ] = dose if it differs, or a comment. % is scaled to controls: 0 for no effect and ±100 for the full control effect.

SMILES | HCV inh | HCMV inh | Lassa entry inh | MARV entry inh | Vaccinia Venus | Vaccinia mCherry
C/C(=N\NC(=O)COc1ccc(C)cc1[N+](=O)[O-])c1cccs1 | -16% | 21 | 8% | 29%[46.1 µM] | -4% | -16%
CS(=O)(=O)c1ncc(Cl)c(C(=O)N(Cc2ccc(Cl)cc2)Cc2ccco2)n1 | nt | -107* | ? | ? | 16µM* | ?
COc1cc(CNc2ccc3[nH]c(=O)[nH]c3c2)ccc1OCc1ccc(C)cc1 | ? | 14 | -12%[46.1 µM] | -24%[46.1 µM] | ? | ?
CCN(CC)c1ccc(NC(=O)c2ccc3c(c2)OCO3)c(C)c1 | 11µM* | -19 | -22%[46.1 µM] | -23%[46.1 µM] | -13% | ?
CCOc1ccc(NC(=O)COC(=O)c2ccccc2OCC(=O)N(C)C)cc1 | nt | nt | nt | nt | -12% | -7%
COc1ccc(C)cc1Nc1n[n+](-c2ccccc2)c(-c2cc(OC)c(OC)cc2Br)s1 | -28% | 7 | nt | nt | ? | -21%
Cc1ccccc1Cn1c(C)nc2ccccc21 | 5.6µM* | -87* | ? | ? | -8% | -1%
O=C(O)C1Nc2ccccc2C2C=CCC12 (configuration not stated) | nt | nt | nt | nt | 13% | -15%
COc1c(F)c(F)cc2c(=O)c(C(=O)O)cn(C3CC3)c12 | 16% | -61* | 17% | ? | -11% | -6%
Cc1cc(NC(C)c2ccccc2)n2ncc(-c3ccccc3)c2n1 (configuration not stated) | ? | 85 | nt | nt | nt | nt
CCCn1c2ccccc2c2cnn(CC(=O)NCC3CCN(Cc4ccc(F)cc4)CC3)c(=O)c21 | nt | ? | 3%[46.1 µM] | nt | -20% | -17%
Fc1cccc(/C=C2\CCCC3=C2NC(=S)NC3c2cccc(F)c2)c1 (configuration not stated) | 8.9µM* | -25 | nt | nt | nt | nt
CN(C)C(=S)SSC(=S)N(C)C | 2% | -99* | nt | nt | -11% | -26%
O=C(CSc1nc2ccccc2n1-c1ccccc1)Nc1ncc(Cl)cc1Cl | ? | ? | 2.5µM* | 1.1µM* | 20% | 6.3µM*
COc1cc(NC(=O)c2cc(-c3cccc(O)c3)on2)cc(OC)c1OC | 11µM* | 41 | nt | nt | -19% | ?
C/C(=N\NC(=O)c1ccc(NS(=O)(=O)c2cccs2)cc1)c1cccs1 | -21% | -83* | 18% | 3%[46.1 µM] | -2% | 0%
NC(=O)N=Nc1c2[nH]c3ccccc3nc-2c2ccccc12 | ? | -99* | ? | ? | -12% | i
Cc1cc(C)cc(NC(=O)CSc2ccc(-c3cccs3)nn2)c1 | ? | ? | ? | 7.1µM* | ? | -19%
COc1ccc(S(=O)(=O)Nc2ccc3c(c2)N(C(C)=O)CCC3)cc1 | ? | -62* | ? | -27% | -17% | -22%
C/C(=N\NC(=O)COc1ccc(C)cc1Br)c1cc([N+](=O)[O-])cs1 | 8.9µM* | -81* | ? | ? | ? | ?
CSc1ccccc1NC(=O)Cc1ccccc1 | -1% | 4 | 30%[46.1 µM] | -2%[46.1 µM] | -8% | -10%
Cc1ccc(C)c(NC(=O)c2nc(Cl)ccc2Cl)c1 | -4% | 20 | nt | nt | nt | nt
Cc1cc(C)c(C#N)c(SCS(=O)Cc2ccc(Cl)cc2)n1 (configuration not stated) | 11µM* | ? | 1% | -11% | 0% | -19%
Cc1cc(C)c2nc(NC(=O)c3ccc(S(=O)(=O)N4CCCC4)cc3)sc2c1 | nt | 5 | -5%[46.1 µM] | nt | -14% | -10%
CN1CCc2c(sc3c2C(=O)NC(c2ccccn2)N3)C1 (configuration not stated) | 19% | 46 | 4% | 19% | nt | nt
SMILES | HCV inh | HCMV inh | Lassa entry inh | MARV entry inh | Vaccinia Venus | Vaccinia mCherry
CN1CCCC2(CCCN(Cc3nc(Cc4cccc(C(F)(F)F)c4)no3)C2)C1 (configuration not stated) | ? | -3 | 19%[46.1 µM] | ? | ? | ?
Cc1ccc(C(O)C(=O)c2ccco2)cc1 (configuration not stated) | -13% | 21 | nt | nt | -8% | i
O=C1CN(S(=O)(=O)Cc2ccccc2)C[C@H]2[C@H](c3ccc(Br)cc3)[C@H](CO)N12 | nt | -1 | nt | nt | nt | nt
COc1cc(NC(=O)CN2c3cccc4cccc(c34)S2(=O)=O)cc(OC)c1OC | 11µM* | -25 | -3% | ? | ? | ?
CSc1nnc(CNC(=O)c2c(-c3ccccc3)noc2C)n1-c1ccc(F)cc1 | nt | nt | nt | nt | -1% | -19%
Nc1c(Cl)cc(C2=NCCn3c2c2ccc([N+](=O)[O-])cc2[n+]3[O-])cc1Cl | 10µM* | ? | nt | nt | ? | ?
Cc1onc(-c2ccccc2Cl)c1C(=O)Oc1ccc(Cl)cc1Cl | nt | ? | -5%[46.1 µM] | nt | -12% | -13%
CCCCn1c(=O)c2oc3ccccc3c2n(CC(=O)Nc2cccc(Cl)c2C)c1=O | nt | -25 | -3%[46.1 µM] | nt | -25% | ?
O=C1CN(C(=O)c2ccc(S(=O)(=O)N3CCCCC3)cc2)C(c2ccc(F)cc2)c2cc(F)ccc2N1 (configuration not stated) | nt | 0 | -9%[46.1 µM] | ? | -19% | -21%
COc1cc(OC)c2c(C)c(CC(=O)NCCc3ccccc3OC)c(=O)oc2c1 | nt | -1 | 9%[46.1 µM] | -10%[46.1 µM] | 2% | 2%
c1cn(-c2ncnc3sc4c(c23)CCCC4)cn1 | 1% | -70* | 21% | 0% | ? | nt
COc1ccccc1NS(=O)(=O)c1cc(NC(=O)C(C)C)ccc1N1CCCCC1 | ? | -38 | ? | 0.79µM* | -1% | -3%
Cc1ccc(S(=O)(=O)/N=C2\C(=O)c3ccccc3C([O-])=C2n2cc[n+](CCC(C)C)c2)cc1 | 18µM* | nt | -16% | ? | ? | ?
Cc1ccc(-n2ncc3c(NCCC4=CCCCC4)ncnc32)cc1C | nt | -4 | ? | nt | -15% | -14%
O=C(Cc1ccccn1)N1CC(=O)N2[C@H](C1)[C@@H](c1ccc(Br)cc1)[C@@H]2CO | nt | 63 | nt | nt | nt | nt
Cc1ccc(C(=O)Nc2ccc(Br)c(C(F)(F)F)c2)cc1 | 11µM* | 25 | ? | 16µM* | nt | nt
COc1ccc(NC(=O)CN2c3cccc4cccc(c34)S2(=O)=O)c(OC)c1 | ? | 6 | -15% | -14% | -1% | -1%
O=C1N/C(=N/N=C/c2ccccc2O)SC1Cc1ccc(F)cc1 (configuration not stated) | ? | -66* | ? | ? | ? | ?
Cc1noc(/C=C/c2nn(C)cc2Cl)c1[N+](=O)[O-] | ? | -98* | nt | nt | nt | nt
Cc1ccc(S(=O)(=O)NC(C)(C)CN2CCNCC2)cc1 | ? | -21 | -21%[46.1 µM] | ? | -8% | -18%
